Source: PubChem BioAssay (several laboratories)
Sampled rows, rich in hits. Any-hit rate of the full collection: about 3.3%.
Cardio protect = cardioprotection against H2O2-induced cell death, primary screen, uHTS, H9c2 cells, ATPLite luminescence | protection from H2O2 cell death, % at 20 µM | hit rate 0.63% among 360,000 | H9c2 cardiomyocytes, H2O2 injury protection, 2 h;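 active means compounds giving at least 50% protection of heart cells from peroxide-induced death in the single-dose screen, raw or plate-pattern-corrected value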
Cl transport mod = KCC2 cotransporter modulators, thallium flux, primary screen, cell-based, HEK293 KCC2, FluoZin-2 fluorescence, MLSMR. B-score of Tl+ flux slope (higher = more flux/activation; lower = inhibition) at 10 µM. hit rate 2.2% among 190,000. AID 1456, 2008. Solute carrier family 12 member 5 (Homo sapiens), Q9H2X9. KCC2 cells, thallium flux FluoZin-2 fluorescence;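 active means thallium flux slope and its plate-corrected score both differing from the plate sample mean at a set confidence after two filtering rounds, in either direction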;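 further: slope of fluorescence scaled to starting intensity during 10 to 20 s after thallium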
PHOSPHO1 inh = PubChem AID 1565; Phosphoethanolamine/phosphocholine phosphatase (Homo sapiens), Q8TCT1; recombinant PHOSPHO1, absorbance phosphatase assay; inhibition, % at 13.3 µM; hit rate 1.1% among 290,000; in the data active means inhibition above about 60%
Calb FLC = C. albicans growth inhibition with fluconazole, primary screen, CaCi-2 strain, Alamar Blue fluorescence; C. albicans CaCi-2 (fluconazole-resistant clinical isolate) + fluconazole, 48 h; growth inhibition, % (no concentration beside the values); hit rate 0.57% among 300,000; AID 1979, 2009;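 active means growth inhibition above about 58% in most replicates, limit read from the data, passing the limit was not always enough; inconclusive means exactly half the replicates above a set limit; inactive means most replicates below a set limit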;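 further: all wells also contain fluconazole at 8 µg/ml as a sub-toxic cotreatment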
Efflux pump inh = inhibitors of Candida efflux pumps in yeast, primary screen, S. cerevisiae, Nile Red, multiplex | hit rate 0.44% among 330,000 | S. cerevisiae Candida pump triplex | inhibition, % at 10 µM;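 active means plate passing quality check with inhibition over a set limit, or well fluorescence over plate mean plus 4 SD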;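 further: Nile Red retained in pooled yeast measured as flow cytometry median fluorescence; higher means more Nile Red kept so more efflux inhibition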
Each line names hits and unclear results; the compound was inactive in the other large screens.

COc1cc(/C=N/Nc2ccc(F)cc2F)cc(OC)c1OC	Calb FLC 125.9
Cc1sc2nc(CSCC(=O)N(C)CC(=O)Nc3ccc(F)cc3)[nH]c(=O)c2c1C	Cardio protect 53.8 (no result: Cl transport mod, PHOSPHO1 inh)
Cc1ccc(C(=O)n2cnnc2N)cc1C	PHOSPHO1 inh 60.7
CCN(CC)c1ccc(/C=N/NC(=O)c2ccco2)c(O)c1	Calb FLC 88.9
O=c1nc(-c2ccccc2)c(-c2ccccc2)n[nH]1	none (no result: Cl transport mod)
Cc1ccc(-c2nc(=S)c3c(n2Cc2ccco2)CCCC3)cc1	Cl transport mod 25 (no result: Calb FLC, Efflux pump inh)
COc1ccc(C2C(C#N)=C(SCC(=O)Nc3ccc(C)cc3)NC3=C2C(=O)CC(C)(C)C3)cc1 (configuration not stated)	PHOSPHO1 inh 88.7
Cn1c(Cc2cccs2)nnc1SCC(=O)N1CCCc2ccccc21	none
Cc1ccnc(NC(=O)c2ccc3c(c2)C(=O)N(CCC(C)C)C3=O)c1	none (no result: Cl transport mod)
CCOC(=O)C1=C(COC(=O)/C=C/c2ccc(F)cc2)NC(=O)NC1C (configuration not stated)	Cardio protect 45 (no result: Cl transport mod, PHOSPHO1 inh, Calb FLC, Efflux pump inh)
Cc1cccc(C(=O)NC(=S)NNC(=O)c2cccs2)c1	Cl transport mod 34, PHOSPHO1 inh 88
O=[N+]([O-])c1ccc(/C=N/NC(=S)Nc2ccccc2F)o1	Cl transport mod 28.1
COc1ccc2c(Cl)c(C(=O)N/N=C/c3cccnc3)sc2c1	none (no result: Cl transport mod)
CN(C(=O)c1cccc(NC(=O)Cc2ccc(NC(=O)C3CCN(C(=O)C4CC4)CC3)cc2)c1)C1CCCCC1	none (no result: Cl transport mod, PHOSPHO1 inh, Calb FLC, Efflux pump inh)
O=C(CCN1CCN(C(=O)c2ccccc2)CC1)c1ccc(Br)cc1	none (no result: Cl transport mod)
Oc1cc2c(c(Cl)c1O)CCNCC2c1ccccc1 (configuration not stated)	Cardio protect 68.0 (no result: Cl transport mod, PHOSPHO1 inh)
CCOc1cccc(C2/C(=C(/O)c3ccc4c(c3)CC(C)O4)C(=O)C(=O)N2Cc2ccncc2)c1 (configuration not stated)	none (no result: Cl transport mod, Calb FLC)
COc1cc(C(=O)N/N=C(\c2ccccc2)c2ccccn2)cc(OC)c1OC	Cardio protect 78
CC(C)(C)C1CCC(OC(=O)C[N+]2(C)CCCCC2)CC1 (configuration not stated)	Calb FLC 79 (no result: Cl transport mod)
COC(=O)[C@H]1C[C@@]2(O)CN(S(=O)(=O)c3ccc(C)cc3)C[C@@]2(OC(=O)Nc2cccs2)C[C@H]1C(=O)OC	none (no result: Cl transport mod, PHOSPHO1 inh, Calb FLC, Efflux pump inh)
CCOC(=O)C[C@H]1c2ccccc2S(=O)(=O)N1C1CC1	none (no result: Cl transport mod, PHOSPHO1 inh)
CCOC(=O)c1cc(=O)n2c(nc3ccccc32)[nH]1	none (no result: Cl transport mod, PHOSPHO1 inh)
O=c1[nH]c2cccc(Cl)c2c2ccccc12	Cardio protect 51 (no result: Cl transport mod, PHOSPHO1 inh, Calb FLC, Efflux pump inh)
CCOC(=O)C1=C(C)NC(SCC(=O)Nc2nc(C)cs2)=C(C#N)C1c1cccs1 (configuration not stated)	PHOSPHO1 inh 76.4 (no result: Cardio protect, Cl transport mod)
COc1cc(OC)cc(C(=O)NNC(=O)c2ccccn2)c1	Cardio protect 51
COc1ccc(NC(=O)NCCCCc2ccccc2)cc1	none (no result: Cl transport mod)
CCOC(=O)C1(C)/C(=N/Nc2ccc(Cl)cc2)C(=O)C(=O)N1c1ccccc1 (configuration not stated)	PHOSPHO1 inh 103
CCC(=O)NC(c1ccc(C)cc1)c1cc([N+](=O)[O-])c2cccnc2c1O (configuration not stated)	Calb FLC 109.8
CCCCCc1ccc(-c2ccc(/C=C/C(=O)O)cc2)nc1	Calb FLC 81
Cc1ccc(N/N=C2/CCCNC2=O)cc1	PHOSPHO1 inh 93.0
CCOC(=O)c1nn(-c2cccc(OC)c2)c2nc(Nc3ccccc3)cc(=O)n12	Cardio protect 52 (no result: Cl transport mod)
Cc1nn(-c2ccccc2)c(N2CCCC2)c1/C=N/NC(=O)c1cc(-c2cccnc2)nc2ccccc12	Cardio protect 59.2
COC(=O)/C(=C(/F)Sc1cc(C)c(O)c(C)c1)C(F)(F)F	PHOSPHO1 inh 63.7 (no result: Cl transport mod)
COc1cccc(/C=N/NC(=O)CNC(=O)COc2ccccc2)c1O	none
O=c1[nH]c2ccccc2nc1-c1cccs1	Calb FLC inconclusive
O=C(/C=C/c1ccccc1)NC(=S)NNC(=O)c1cnccn1	Cardio protect 57.1
CC1=C(C(=O)Nc2ccc(F)cc2)C(c2ccncc2)C2=C(CCCC2=O)N1 (configuration not stated)	none (no result: Cl transport mod)
N#C/C(=C\c1ccc(N2CCOCC2)o1)c1ccccc1	none
O=C(COc1ccccc1)NCC(=O)N/N=C/c1ccc(O)cc1O	Cardio protect 60.2
CCOC(=O)c1ccc(Nc2cnc3ccccc3n2)cc1	none
COc1ccc(-n2cnnc2SCC(=O)N2CCN(c3ccccc3)CC2)cc1	PHOSPHO1 inh 93
Fc1ccc(/C=N/NC(=S)Nc2cccnc2)cc1	none
Cc1nn(-c2ccccc2)c(C)c1C(=O)OCC(=O)N1c2ccccc2NC(=O)C1(C)C	Cardio protect 99.2
COc1ccc(-c2cc(=O)c3ccccc3[nH]2)cc1	Cardio protect 56
COCCCn1c(-c2ccc(S(=O)(=O)N3CCOCC3)cc2)csc1=Nc1ccccc1	PHOSPHO1 inh 69.1 (no result: Cl transport mod)
O=C1CSC(=S)N1c1cccnc1	PHOSPHO1 inh 97.5
Cc1ccc(OCC(=O)Nc2ccc(N3CCN(C(=O)c4ccco4)CC3)cc2)cc1C	none
O=C(O)c1ccccc1NS(=O)(=O)c1cccc(-n2sc3ccccc3c2=O)c1	Cardio protect 64.0 (no result: Cl transport mod)
Cc1ccc(NC(=O)Nc2cccs2)cc1	none
CC(C)(C)c1ccc(CC(=O)N2CCC2(C)C(=O)Nc2cccc3cccnc23)cc1 (configuration not stated)	none (no result: Cl transport mod, PHOSPHO1 inh, Calb FLC, Efflux pump inh)
COc1ccc(-c2noc(N3CCCC(C(=O)Nc4ccc(F)cc4F)C3)n2)cc1 (configuration not stated)	none (no result: Cl transport mod)
COc1cc(NC(=O)c2ccccn2)cc(OC)c1OC	none
COc1ccc(C(=O)NNC2=C(C(=O)C(F)(F)F)CCC2)cc1	none
COc1cc(OC)cc(-c2cc3nc(C)c(CCC(=O)Nc4nc(C)cs4)c(C)n3n2)c1	Cardio protect 63.7
Cc1ccc(NC(=S)N=Nc2c(O)n(C)c3ccc(S(=O)(=O)N4CCOCC4)cc23)cc1	Cl transport mod 9.6 (no result: Efflux pump inh)
O=C(O)/C(=C\c1cccc(O)c1)c1ccc(S(=O)(=O)N2CCCC2)s1	none (no result: Cl transport mod, PHOSPHO1 inh, Calb FLC)
CCCCCc1ccc(C(=O)CCCC)c(=S)[nH]1	Cl transport mod 119
COc1ccc(CCNC(=O)c2cc(S(=O)(=O)N3CCCCC3)ccc2Cl)cc1	none (no result: Cl transport mod, PHOSPHO1 inh, Calb FLC, Efflux pump inh)
Cc1nc2sc3c(c2c(=O)[nH]1)CCC3	none
CCOCc1[nH]c(=S)[nH]c(=O)c1Cc1ccc(OCC)cc1	none
CCCCN(C(=O)CCC(=O)Nc1cc(C)on1)C(C(=O)NC1CCCC1)c1ccccc1OCC (configuration not stated)	none (no result: Cl transport mod)
